# Source: the supplement of paper PMC10849652
# The full data set covers some 7,900 targets. This sample favours those with a hit. About 0.6% of all pairs of compound and target were hits. A number with no mark means an inactive call.
# Legend:
# Test in all cases: log2 fold change, soluble protein after heating vs DMSO (PISA); higher = thermal stabilisation; K562 cells, 10 uM, 30 min; active = over 0.2 and 3.5 SD of the protein, either way, in both replicates (recomputed)
# idasanutlin = compound: COc1cc(C(=O)O)ccc1NC(=O)[C@@H]1N[C@@H](CC(C)(C)C)[C@](C#N)(c2ccc(Cl)cc2F)[C@H]1c1cccc(Cl)c1F [idasanutlin]
# Outline: (§1)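 Quantification of soluble protein used TMTpro 16plex LC-MS/MS, with channel sums equalised. Samples were the supernatant after 21,000xg for 90 min of pooled aliquots from K562 cells (2×10^6 cells/mL) treated with 10 μM compound for 30 min, heated for 3 min over 48°C-58°C, and extracted in PBS with 0.5% NP-40 at 4°C. Values, from duplicates, describe thermal stability against control samples on a log2 fold-change scale.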
# alisertib = compound: COc1cc(Nc2ncc3c(n2)-c2ccc(Cl)cc2C(c2c(F)cccc2OC)=NC3)ccc1C(=O)O [alisertib]
# Outline: as §1
# gefitinib = compound: COc1cc2ncnc(Nc3ccc(F)c(Cl)c3)c2cc1OCCCN1CCOCC1 [gefitinib]
# Outline: as §1
# [1] = compound: COc1cccc2cc(-c3nc([C@H]4CC[C@H](C(=O)O)CC4)n4ncnc(N)c34)[nH]c12
# Outline: as §1
# duvelisib = compound: C[C@H](Nc1ncnc2nc[nH]c12)c1cc2cccc(Cl)c2c(=O)n1-c1ccccc1 [duvelisib]
# Outline: as §1
# tozasertib = compound: Cc1cc(Nc2cc(N3CCN(C)CC3)nc(Sc3ccc(NC(=O)C4CC4)cc3)n2)n[nH]1 [tozasertib]
# Outline: as §1
# [2] = compound: Cc1cc(SCc2sc(-c3ccc(C(F)(F)F)cc3)nc2C)ccc1OCC(=O)O
# Outline: as §1
# ispinesib = compound: Cc1ccc(C(=O)N(CCCN)[C@@H](c2nc3cc(Cl)ccc3c(=O)n2Cc2ccccc2)C(C)C)cc1 [ispinesib]
# Outline: as §1
# zotarolimus = compound: CO[C@H]1C[C@@H]2CC[C@@H](C)[C@@](O)(O2)C(=O)C(=O)N2CCCC[C@H]2C(=O)O[C@H]([C@H](C)C[C@@H]2CC[C@H](n3cnnn3)[C@H](OC)C2)CC(=O)[C@H](C)/C=C(\C)[C@@H](O)[C@@H](OC)C(=O)[C@H](C)C[C@H](C)/C=C/C=C/C=C/1C [zotarolimus]
# Outline: as §1
# pictilisib = compound: CS(=O)(=O)N1CCN(Cc2cc3nc(-c4cccc5[nH]ncc45)nc(N4CCOCC4)c3s2)CC1 [pictilisib]
# Outline: as §1
# [3] = compound: C[C@H](C1=CC=C(C=C1)C(=O)NC2=C3C=CNC3=NC=C2)N
# Outline: as §1
# gandotinib = compound: Cc1cc(Nc2cc(CN3CCOCC3)c3nc(C)c(Cc4ccc(Cl)cc4F)n3n2)n[nH]1 [gandotinib]
# Outline: as §1
# [4] = compound: COC1=CC=C(C=C1)CN2C=CC3=C2C=C(C=C3)C(=O)NO
# Outline: as §1
# [5] = compound: COc1cc2nc(-c3cc(F)ccc3O)nc(N[C@@H]3CNC[C@H]3C(C)(C)O)c2cc1OC
# Outline: as §1
# lapatinib = compound: CS(=O)(=O)CCNCc1ccc(-c2ccc3ncnc(Nc4ccc(OCc5cccc(F)c5)c(Cl)c4)c3c2)o1 [lapatinib]
# Outline: as §1
# crizotinib = compound: C[C@@H](Oc1cc(-c2cnn(C3CCNCC3)c2)cnc1N)c1c(Cl)ccc(F)c1Cl [crizotinib]
# Outline: as §1
# [6] = compound: C[C@@H]1COCCN1C2=NC(=NC(=C2)C3(CC3)S(=O)(=O)C)C4=C5C=CNC5=CC=C4
# Outline: as §1
# doramapimod = compound: Cc1ccc(-n2nc(C(C)(C)C)cc2NC(=O)Nc2ccc(OCCN3CCOCC3)c3ccccc23)cc1 [doramapimod]
# Outline: as §1
# filanesib = compound: CON(C)C(=O)N1N=C(c2cc(F)ccc2F)S[C@@]1(CCCN)c1ccccc1 [filanesib]
# Outline: as §1
# [7] = compound: CS(=O)(=O)c1ccc(-c2cnc(N)c(C(=O)Nc3ccccc3)n2)cc1
# Outline: as §1
# Sequence of UniProt Q9BWG4 (Q9BWG4 whole entry, looked up): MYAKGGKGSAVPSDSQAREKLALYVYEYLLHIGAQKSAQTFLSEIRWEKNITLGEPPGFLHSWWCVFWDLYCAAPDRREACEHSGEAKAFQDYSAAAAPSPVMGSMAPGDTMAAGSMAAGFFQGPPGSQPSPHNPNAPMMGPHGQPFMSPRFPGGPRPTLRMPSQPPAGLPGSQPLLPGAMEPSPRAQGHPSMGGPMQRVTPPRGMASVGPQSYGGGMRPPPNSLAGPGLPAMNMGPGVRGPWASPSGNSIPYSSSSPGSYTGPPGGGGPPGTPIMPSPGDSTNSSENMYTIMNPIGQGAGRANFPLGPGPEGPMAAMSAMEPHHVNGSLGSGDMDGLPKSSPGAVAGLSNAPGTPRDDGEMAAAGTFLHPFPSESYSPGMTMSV
# Sequence of UniProt P20226 (P20226 whole entry, looked up): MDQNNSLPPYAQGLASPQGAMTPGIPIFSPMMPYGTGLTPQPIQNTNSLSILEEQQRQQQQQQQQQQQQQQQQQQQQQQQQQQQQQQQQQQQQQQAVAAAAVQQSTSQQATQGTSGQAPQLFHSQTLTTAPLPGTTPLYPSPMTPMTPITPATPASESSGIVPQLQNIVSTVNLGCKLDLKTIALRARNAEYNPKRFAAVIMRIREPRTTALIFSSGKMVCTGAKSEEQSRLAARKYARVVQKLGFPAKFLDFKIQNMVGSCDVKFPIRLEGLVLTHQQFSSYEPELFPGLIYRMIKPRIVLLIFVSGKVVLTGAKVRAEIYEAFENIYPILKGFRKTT
# Sequence of UniProt Q92581 (Q92581 whole entry, looked up): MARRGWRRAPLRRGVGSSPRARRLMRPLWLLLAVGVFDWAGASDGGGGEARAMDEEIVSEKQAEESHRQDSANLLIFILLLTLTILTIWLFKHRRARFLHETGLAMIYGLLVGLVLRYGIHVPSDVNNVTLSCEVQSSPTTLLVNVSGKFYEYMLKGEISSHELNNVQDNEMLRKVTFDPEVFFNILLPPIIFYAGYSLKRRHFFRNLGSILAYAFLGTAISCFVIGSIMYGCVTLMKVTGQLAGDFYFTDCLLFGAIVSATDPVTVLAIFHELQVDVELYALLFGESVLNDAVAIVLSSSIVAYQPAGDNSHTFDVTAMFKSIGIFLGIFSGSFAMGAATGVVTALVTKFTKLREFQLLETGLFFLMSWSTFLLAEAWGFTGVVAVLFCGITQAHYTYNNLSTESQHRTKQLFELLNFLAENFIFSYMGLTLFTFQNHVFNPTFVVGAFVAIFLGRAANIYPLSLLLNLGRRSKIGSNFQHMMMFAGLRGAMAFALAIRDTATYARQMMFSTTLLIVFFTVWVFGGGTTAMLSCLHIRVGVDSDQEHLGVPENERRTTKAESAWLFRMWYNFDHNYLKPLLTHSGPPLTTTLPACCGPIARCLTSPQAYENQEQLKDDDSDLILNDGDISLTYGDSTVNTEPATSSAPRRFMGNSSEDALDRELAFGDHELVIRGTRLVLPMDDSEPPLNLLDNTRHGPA
# Sequence of UniProt Q969X1 (Q969X1 whole entry, looked up): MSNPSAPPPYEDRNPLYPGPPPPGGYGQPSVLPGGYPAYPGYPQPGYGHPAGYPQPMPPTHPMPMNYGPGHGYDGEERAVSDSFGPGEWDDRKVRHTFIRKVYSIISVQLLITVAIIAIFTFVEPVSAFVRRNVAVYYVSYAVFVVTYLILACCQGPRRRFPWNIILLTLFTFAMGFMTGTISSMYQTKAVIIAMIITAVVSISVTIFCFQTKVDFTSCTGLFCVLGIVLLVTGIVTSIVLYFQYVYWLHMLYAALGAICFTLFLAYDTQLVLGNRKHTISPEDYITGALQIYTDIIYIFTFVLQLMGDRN
# Sequence of UniProt Q8N9U0 (Q8N9U0 whole entry, looked up): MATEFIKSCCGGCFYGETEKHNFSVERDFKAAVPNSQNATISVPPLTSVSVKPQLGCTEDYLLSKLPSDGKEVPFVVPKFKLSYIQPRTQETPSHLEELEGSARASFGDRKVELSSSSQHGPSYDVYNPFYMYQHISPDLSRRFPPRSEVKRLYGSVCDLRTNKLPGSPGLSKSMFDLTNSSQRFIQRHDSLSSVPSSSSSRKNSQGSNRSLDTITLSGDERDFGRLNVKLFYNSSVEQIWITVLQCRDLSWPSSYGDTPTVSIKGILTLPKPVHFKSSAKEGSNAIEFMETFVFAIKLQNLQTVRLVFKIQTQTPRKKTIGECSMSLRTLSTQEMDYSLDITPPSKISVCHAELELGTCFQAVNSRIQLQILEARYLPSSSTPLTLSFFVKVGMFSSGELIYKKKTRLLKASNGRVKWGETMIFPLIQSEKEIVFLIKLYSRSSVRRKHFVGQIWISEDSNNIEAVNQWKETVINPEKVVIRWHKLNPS
# Sequence of UniProt P36956 (P36956 whole entry, looked up): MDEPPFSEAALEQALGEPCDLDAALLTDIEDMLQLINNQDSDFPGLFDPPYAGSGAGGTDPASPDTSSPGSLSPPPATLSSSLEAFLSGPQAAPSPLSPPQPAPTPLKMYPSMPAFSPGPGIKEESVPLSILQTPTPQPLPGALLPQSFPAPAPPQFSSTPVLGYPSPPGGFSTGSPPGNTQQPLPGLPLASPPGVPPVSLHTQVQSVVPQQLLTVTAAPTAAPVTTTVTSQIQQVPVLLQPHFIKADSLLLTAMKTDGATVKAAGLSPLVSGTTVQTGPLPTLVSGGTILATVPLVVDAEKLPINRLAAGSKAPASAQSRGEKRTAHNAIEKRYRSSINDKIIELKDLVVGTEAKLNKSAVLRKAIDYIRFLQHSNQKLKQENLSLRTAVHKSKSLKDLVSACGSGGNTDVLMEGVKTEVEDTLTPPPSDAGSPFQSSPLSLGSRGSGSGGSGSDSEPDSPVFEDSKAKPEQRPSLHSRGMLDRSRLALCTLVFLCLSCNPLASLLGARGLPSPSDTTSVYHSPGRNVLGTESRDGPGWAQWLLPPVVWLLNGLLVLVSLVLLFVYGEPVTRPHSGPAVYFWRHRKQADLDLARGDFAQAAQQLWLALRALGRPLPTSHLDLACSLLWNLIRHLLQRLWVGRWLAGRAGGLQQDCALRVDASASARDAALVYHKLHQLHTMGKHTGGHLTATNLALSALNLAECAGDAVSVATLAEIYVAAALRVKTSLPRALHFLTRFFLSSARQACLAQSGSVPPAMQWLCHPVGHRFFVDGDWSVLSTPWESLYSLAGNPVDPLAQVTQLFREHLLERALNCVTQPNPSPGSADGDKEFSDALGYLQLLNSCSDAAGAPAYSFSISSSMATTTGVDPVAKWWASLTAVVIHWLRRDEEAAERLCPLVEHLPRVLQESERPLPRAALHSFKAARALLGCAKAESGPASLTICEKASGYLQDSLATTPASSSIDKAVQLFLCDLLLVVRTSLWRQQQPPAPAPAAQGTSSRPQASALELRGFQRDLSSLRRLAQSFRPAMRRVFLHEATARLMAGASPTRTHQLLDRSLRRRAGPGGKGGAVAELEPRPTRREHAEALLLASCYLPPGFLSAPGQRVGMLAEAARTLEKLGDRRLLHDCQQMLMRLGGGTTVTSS
# Sequence of UniProt Q5VWP2 (Q5VWP2 whole entry, looked up): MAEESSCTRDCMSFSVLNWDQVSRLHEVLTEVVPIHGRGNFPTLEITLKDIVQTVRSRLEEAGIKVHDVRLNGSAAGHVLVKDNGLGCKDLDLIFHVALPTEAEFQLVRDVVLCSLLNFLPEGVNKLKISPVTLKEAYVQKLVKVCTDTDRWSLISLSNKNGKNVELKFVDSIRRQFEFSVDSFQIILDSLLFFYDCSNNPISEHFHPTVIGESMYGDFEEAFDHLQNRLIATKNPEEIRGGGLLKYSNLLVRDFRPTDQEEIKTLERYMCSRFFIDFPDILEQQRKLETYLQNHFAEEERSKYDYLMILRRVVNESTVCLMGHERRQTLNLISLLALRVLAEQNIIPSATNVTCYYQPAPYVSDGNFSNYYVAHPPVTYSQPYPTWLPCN
# Sequence of UniProt Q9NRH2 (Q9NRH2 whole entry, looked up): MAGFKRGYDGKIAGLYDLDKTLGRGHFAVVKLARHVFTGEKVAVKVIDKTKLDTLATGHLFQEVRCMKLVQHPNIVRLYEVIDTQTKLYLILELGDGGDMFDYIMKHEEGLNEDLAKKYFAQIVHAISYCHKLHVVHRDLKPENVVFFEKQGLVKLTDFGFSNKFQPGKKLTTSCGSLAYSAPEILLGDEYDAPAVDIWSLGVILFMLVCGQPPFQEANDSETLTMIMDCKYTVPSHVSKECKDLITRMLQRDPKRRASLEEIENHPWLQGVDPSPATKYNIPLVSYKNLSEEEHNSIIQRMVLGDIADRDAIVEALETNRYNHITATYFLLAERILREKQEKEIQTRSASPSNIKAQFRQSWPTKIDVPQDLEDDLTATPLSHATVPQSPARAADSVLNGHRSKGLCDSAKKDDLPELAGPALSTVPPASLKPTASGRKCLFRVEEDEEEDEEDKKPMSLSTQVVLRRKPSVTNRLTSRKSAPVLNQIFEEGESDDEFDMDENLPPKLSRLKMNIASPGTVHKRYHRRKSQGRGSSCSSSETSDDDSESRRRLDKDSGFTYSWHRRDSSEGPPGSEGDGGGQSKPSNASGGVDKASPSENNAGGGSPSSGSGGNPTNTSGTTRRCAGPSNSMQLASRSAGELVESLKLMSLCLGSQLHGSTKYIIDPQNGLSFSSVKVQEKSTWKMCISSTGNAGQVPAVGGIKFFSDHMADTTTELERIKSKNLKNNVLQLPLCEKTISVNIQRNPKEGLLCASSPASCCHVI
# Sequence of UniProt Q12824 (Q12824 whole entry, looked up): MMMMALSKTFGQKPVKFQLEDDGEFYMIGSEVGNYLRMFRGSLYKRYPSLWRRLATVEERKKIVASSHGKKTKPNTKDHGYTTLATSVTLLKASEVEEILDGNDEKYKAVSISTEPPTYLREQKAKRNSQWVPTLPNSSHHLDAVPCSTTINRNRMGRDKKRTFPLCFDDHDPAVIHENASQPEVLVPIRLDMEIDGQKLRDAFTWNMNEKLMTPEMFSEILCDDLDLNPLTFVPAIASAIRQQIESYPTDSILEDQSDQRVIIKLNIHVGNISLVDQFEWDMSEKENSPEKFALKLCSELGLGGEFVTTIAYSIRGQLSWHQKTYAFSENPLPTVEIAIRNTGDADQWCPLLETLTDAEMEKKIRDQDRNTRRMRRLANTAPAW
Target,log2 fold change (idasanutlin),log2 fold change (alisertib),log2 fold change (gefitinib),log2 fold change [1],log2 fold change (duvelisib),log2 fold change (tozasertib),log2 fold change [2],log2 fold change (ispinesib),log2 fold change (zotarolimus),log2 fold change (pictilisib),log2 fold change [3],log2 fold change (gandotinib),log2 fold change [4],log2 fold change [5],log2 fold change (lapatinib),log2 fold change (crizotinib),log2 fold change [6],log2 fold change (doramapimod),log2 fold change (filanesib),log2 fold change [7]
TC2N (UniProt Q8N9U0),-0.003,0.012,-0.066,0.127,0.256,-0.095,-0.072,-0.071,–,–,–,–,–,–,–,–,–,–,–,–
SLC39A1 (UniProt Q9NY26),–,–,–,–,–,–,–,–,-0.15,-0.053,0.023,-0.137,–,–,–,–,–,–,–,–
TBP (UniProt P20226),-0.076,0.148,0.044,0.081,-0.135,0.072,-0.098,-0.006,-0.1,–,0.303,–,-0.014,0.072,0.023,0.048,-0.021,-0.023,–,–
TK1 (UniProt K7ERV3),-0.075,0.121,0.026,0,0.046,0.012,-0.041,0.005,-0.034,0.102,0.182,-0.029,–,-0.107,-0.107,–,0.021,–,0.005,0
SNRK (UniProt Q9NRH2),–,–,–,–,-0.162,–,-0.067,–,–,–,–,–,0.15,0.84 (active),0.016,-0.026,–,0.001,0.158,0.008
TMBIM1 (UniProt Q969X1),0.013,-0.018,-0.004,0.088,0.042,-0.154,-0.026,0.303,-0.117,0.138,0.274,-0.017,–,-0.254,0.172,–,-0.043,–,-0.161,-0.03
SLC9A6 isoform 3 (UniProt Q92581),0.098,–,–,–,-0.001,-0.126,-0.137,–,-0.051,–,-0.018,–,–,0.055,-0.072,–,–,–,–,–
SMARCB1 (UniProt Q12824),–,–,–,–,0.241,0.252,0.097,–,0.136,0.424,0.284,0.49,-0.116,–,–,-0.128,–,0.049,0.026,0.024
SSBP4 (UniProt Q9BWG4),0.122,0.018,-0.001,0.029,0.255,-0.014,0.123,0.148,–,0.117,–,-0.121,-0.065,0.076,-0.145,-0.034,–,0.103,-0.601,-0.054
SREBF1 isoform 4 (UniProt P36956),–,-0.014,–,0.098,-0.083,–,0.089,–,–,–,–,–,-0.089,–,–,0.106,0.084,0.098,–,–
TCOF1 isoform 6 (UniProt Q13428),–,-0.263,0.028,-0.105,–,-0.008,–,-0.122,-0.062,–,-0.025,–,-0.318,–,–,0.032,–,-0.068,-0.087,-0.07
TENT5C (UniProt Q5VWP2),–,0,0.002,-0.021,0.111,-0.05,0.174,0.055,-0.56 (active),0.168,0.011,0.142,-0.133,0.075,-0.092,0.043,–,0.061,0.049,0.044
SLC8B1 (UniProt Q6J4K2),-0.034,–,–,–,0.196,–,-0.073,-0.477 (active),-0.097,0.016,0.129,-0.053,0.044,0.132,0.066,-0.793 (active),–,0.046,–,–
